Among all 1,600 compounds or so, about 1,100 (69%) were called active. The set was probably picked from earlier hits. A selection follows. Results with a measured potency or affinity are listed apart. Records with an inconclusive call do not appear.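 How the source made its calls: active means signal drop with fitted half-maximal concentration no higher than twice the top valid tested concentration; inconclusive means flat curve with 30 to 70% signal loss, or poor fit; inactive means the rest, including signal rises and flat curves within 30%.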
Test: HepG2 cell cytotoxicity, dose response, cytotoxicity control for Shn3 inhibitor project, CellTiter-Glo, cherry-picked (AID 624134)
Details: HepG2 viability, CellTiter-Glo ATP luminescence, 48 h; series mostly up to 35 µM

| Compound | outcome |
| --- | --- |
| C=CCOc1nc2c(c(=O)n(C)c(=O)n2C)n1Cc1ccc(Cl)cc1Cl | inactive |
| O=C(COC(=O)/C=C/c1ccc(OC(F)F)cc1)Nc1ccc2[nH]c(=O)[nH]c2c1 | inactive |
| C[C@]12CC[C@H](O)CC1=CCC1C2CC[C@@]2(C)C1CCC21OCCO1 (some centres not stated) | inactive |
| Cc1csc(=O)n1CC(=O)OCC(=O)c1c(N)n(C)c(=O)n(C)c1=O | inactive |
| CS(=O)(=O)c1nc(-c2ccc(Br)cc2)cc(-c2ccccc2)c1C#N | inactive |
| Cc1ccc2c(c1)c(C1=c3ccccc3=NC1=O)c(O)n2C | inactive |
| CCCCN1CC(COCc2ccccc2)Oc2cccc(Oc3ccc(C)cc3)c2S1(=O)=O (configuration not stated) | inactive |
| COc1ccc2c(c1OC)C(=O)N1c3ccccc3C(=O)N(c3ccccc3F)C21 (configuration not stated) | inactive |
| CC1CN(C(=O)CCc2cc(C(C)(C)C)c(O)c(C(C)(C)C)c2)CC(C)O1 (configuration not stated) | inactive |
| CCOc1ccc(Cn2nnc(C(=O)Nc3cc(OC)cc(OC)c3)c2N)cc1 | inactive |
| Cc1onc(-c2ccccc2Cl)c1C(=O)N(C)C1CCCCC1 | inactive |
| Cc1onc(-c2c(Cl)cccc2Cl)c1C(=O)N[C@@H]1C(=O)N2[C@@H]1SC(C)(C)[C@@H]2C(=O)O | inactive |
| COc1ccc(NC(=O)CCOc2cc(C)ccc2C)cc1S(=O)(=O)N1CCCCC1 | inactive |
| COCc1c(C(=O)Nc2cccc(S(=O)(=O)N3CCCCC3)c2)oc2ccccc12 | inactive |
| O=C(CSc1nnc(-c2ccc(Cl)cc2Cl)n1C1CCCCC1)N1CCCC1 | inactive |
| COC(=O)c1cn(NC(=O)c2cc([N+](=O)[O-])ccc2F)c(=O)c2ccccc12 | inactive |
| CCCCN1C2=NCCCN2c2cc(C)c(C)cc21 | inactive |
| CCN(CC)C(=O)[C@H]1C[C@H](CC(=O)NC/C=C(\C)CCC=C(C)C)C(=O)N2CCc3c([nH]c4cc(CCC(=O)N(C)C)ccc34)[C@]12C | inactive |
| COCCN1Cc2cccc(C(=O)Nc3ccc4c(c3)OCCO4)c2C1=O | inactive |
| Cc1ccc(CNC(=O)c2cc(-c3ccccc3C)nn2CC2CC(c3cccnc3)=NO2)cc1 (configuration not stated) | inactive |
| COc1ccc(N2C(=O)C(CC(=O)Nc3ccccc3)N(Cc3ccc(OC)c(OC)c3)C2=O)cc1 (configuration not stated) | inactive |
| COc1cc(NC(=O)c2cc3c(Cl)nc4ccccc4c3s2)cc(OC)c1OC | inactive |
| CCS(=O)(=O)c1ncc(Cl)c(C(=O)Nc2ccccc2OC)n1 | inactive |
| COC(=O)c1ccccc1NC(=O)c1nc(S(=O)(=O)Cc2ccccc2)ncc1Cl | inactive |
| Cc1cccc(CS(=O)(=O)c2ncc(Cl)c(C(=O)Nc3nnc(C(C)C)s3)n2)c1 | inactive |

| Compound | outcome |
| --- | --- |
| S=c1[nH]nc(COc2cccc3ccccc23)n1Cc1ccccc1 | inactive |
| COC(=O)c1ccc(COC(=O)c2[nH]c(C)c(C(C)=O)c2C)o1 | inactive |
| CCc1nnc(NC(=O)c2nc(S(=O)(=O)Cc3cccc(C)c3)ncc2Cl)s1 | inactive |
| CCCc1nnc(NC(=O)c2nc(S(=O)(=O)Cc3ccc(C)cc3)ncc2Cl)s1 | inactive |
| CN(C)S(=O)(=O)c1cccc(N=c2scc(-c3ccc4c(c3)NC(=O)CO4)n2CC2CCCO2)c1 (configuration not stated) | inactive |
| CC(C)(C)C(=O)Nc1cc(S(=O)(=O)N2CCCCC2)ccc1N1CCCCC1 | inactive |
| Cc1ccc(-c2nc3ncccc3o2)cc1NC(=O)c1sc2ccccc2c1Cl | inactive |
| Cc1ccc2cc(CN(CC3CCCO3)C(=O)NC3CCCCC3)c(=O)[nH]c2c1C (configuration not stated) | inactive |
| Cc1ccc(C(=O)N2CCN(C)CC2)cc1S(=O)(=O)N1CCCCCC1 | inactive |
| O=C(OCCN1C(=O)c2cccc3c(N4CCOCC4)ccc(c23)C1=O)c1ccccc1Cl | inactive |
| COc1ccc(C(=O)OCC(=O)Nc2ccc3[nH]c(=O)[nH]c3c2)cc1 | inactive |
| Cc1cccc(C(C)(C)C)c1OCCN1CCCC1 | inactive |
| CCOC(=O)Cc1csc(SCC(=O)c2c(N)n(CC(C)C)c(=O)n(C)c2=O)n1 | inactive |
| COc1ccc2c(c1)c(CC(=O)Nc1cc(C)ccc1C)c(C)n2C(=O)c1ccc(Cl)cc1 | inactive |
| S=C(Nc1ccccc1)Nc1ccc(OCc2ccc(Cl)cc2Cl)cc1 | inactive |
| CCCCN1CC(COCc2ccccc2)Oc2cccc(Oc3cc(C)c(C)c(C)c3)c2S1(=O)=O (configuration not stated) | inactive |
| O=C(CSc1nc(C(F)(F)F)cc(=O)[nH]1)N1CCCC1 | inactive |
| Clc1ccc(-c2cc(-c3nnc4n3CCCCC4)c3ccccc3n2)cc1 | inactive |
| Cc1cc(CN2CCOCC2)c(O)c(C2(C)CCCCC2)c1 | inactive |
| Oc1c(CN2CCN(c3ccccc3)CC2)cc(Br)c2cccnc12 | inactive |
| Cc1ccnc(N/C=C(/NC(=O)c2ccccc2)C(=O)N/N=C\c2ccc(F)cc2)n1 | inactive |
| CCS(=O)(=O)c1ccc2oc(SCC(=O)N3CCCCC3)nc2c1 | inactive |
| Oc1ccc(-c2csc(Nc3cccc4ccccc34)n2)cc1O | inactive |
| CCC(=O)c1cn(CC(=O)Nc2ccccc2Cl)c2ccccc12 | inactive |
| O=C(Cn1cc(C(=O)c2ccco2)c2ccccc21)Nc1ccccc1F | inactive |

| Compound | outcome |
| --- | --- |
| NS(=O)(=O)c1ccc(CNC(=S)NC(=O)c2ccco2)cc1 | inactive |
| Cc1ccc(-c2nnc(N3CCC(C)CC3)c3ccccc23)cc1C | inactive |
| C[C@@H]1CN([C@H](C)CO)C(=O)c2cc(Br)cnc2O[C@H]1CN(C)C(=O)Cc1ccncc1 | inactive |
| Cc1cc(C(=O)COC(=O)c2ccccc2Br)c(C)n1CC1CCCO1 (configuration not stated) | inactive |
| CCOC(=O)C1CCN(C(=O)c2sc3nc(C)nc(N4CCC(C)CC4)c3c2C)CC1 | inactive |
| CN(C(=O)CSc1nc(-c2cccs2)nc2ccccc12)C1CCS(=O)(=O)C1 (configuration not stated) | inactive |
| CC(C)=CCC/C(C)=C/CNC(=O)C[C@H]1C[C@H](C(=O)N(C(C)C)C(C)C)[C@@]2(C)c3[nH]c4cc(CCC(=O)N(C)C)ccc4c3CCN2C1=O | inactive |
| CS(=O)(=O)c1ccc(Sc2nc3ccccc3s2)c([N+](=O)[O-])c1 | inactive |
| O=[N+]([O-])c1cc(S(=O)(=O)C(F)(F)F)ccc1Sc1nc2ccccc2s1 | inactive |
| N#C/C(=C(\O)Cc1ccccc1)c1nc2ccccc2[nH]1 | inactive |
| C=CCOC(=O)C1=C(C)N=C2SCCC(=O)N2C1c1cccs1 (configuration not stated) | inactive |
| CC(=O)O[C@H]1CC[C@@]2(C)C(=CC[C@H]3[C@@H]4CC[C@H](C(C)=O)[C@@]4(C)CC[C@@H]32)C1 | inactive |
| C=CCNc1nc(N2CCOCC2)c(C#N)c2c1CN(C)CC2 | inactive |
| CC(=O)N1CCOc2cc(S(=O)(=O)NCc3ccc(F)cc3)c(C)cc21 | inactive |
| C[C@@H]1CN([C@H](C)CO)C(=O)CCCn2nncc2CO[C@H]1CN(C)S(=O)(=O)c1ccc2c(c1)OCCCO2 | inactive |
| CCn1nnc2cc(C(=O)Nc3cc(Cl)ccc3C)ccc21 | inactive |
| O=C(Sc1cccc2cccnc12)c1ccccc1Br | inactive |
| CN(c1ccccc1)S(=O)(=O)c1cccc(NC(=O)CSc2nncs2)c1 | inactive |
| CCOc1ccc2nc(SC3CC(=O)N(c4ccc(C)cc4)C3=O)sc2c1 (configuration not stated) | inactive |
| CC(C)CCNC(=O)c1cc2c(=O)[nH]c3ccccc3c2s1 | inactive |
| Cc1ccc(OC(=O)CCC(=O)Oc2ccc(C)cc2C)c(C)c1 | inactive |
| CCCC(c1nnnn1Cc1ccc(OC)cc1)N1CCN(c2ccccc2)CC1 (configuration not stated) | inactive |
| CCOC(=O)C1CCN(C(=O)c2ccc(OCC(=O)Nc3cccc(C(F)(F)F)c3)c(OC)c2)CC1 | inactive |
| Cc1ccccc1N/C(=N/S(=O)(=O)c1ccccc1)c1ccc(F)cc1 | inactive |
| CCOC(=O)C1CCCN(S(=O)(=O)c2ccc(S(=O)(=O)N(CC)CC)cc2)C1 (configuration not stated) | inactive |

| Compound | outcome |
| --- | --- |
| Cc1ccc(CNC(=O)CSc2c3c(nc4ccc(Cl)cc24)CCCC3)o1 | inactive |
| CCOc1cc(/C=C2\C(=O)ON=C2C)ccc1OCc1ccccc1 | inactive |
| CC1=NOC(=O)/C1=C\c1ccc(-c2cc(Cl)ccc2Cl)o1 | inactive |
| O=C(CSc1nc2c(c(=O)n1-c1ccc(Br)cc1)SCC2)NCc1ccco1 | inactive |
| Cc1cc(-n2c(C)cc(C(=O)CSc3nncn3C)c2C)no1 | inactive |
| CCCC(=O)NC(=S)Nc1ccc(N2CCN(C(=O)c3cccs3)CC2)cc1 | inactive |
| O=C(NCCc1ccccc1)c1ccc2c(c1)OCCO2 | inactive |
| CCOC(=O)c1c(NC(=O)c2nn(CC)cc2Br)sc(C)c1C | inactive |
| CCOC(=O)c1sc(NC(=O)CCCn2nc([N+](=O)[O-])c(Cl)c2C)c(C(=O)OCC)c1C | inactive |
| COc1ccccc1N1CCN(c2ncc(C(=O)N3CCN(c4cccc(Cl)c4)CC3)c3ccccc23)CC1 | inactive |
| O=C(Nc1cccc(S(=O)(=O)NC2=NCCC2)c1)C1CC(=O)N(c2ccc3c(c2)OCCO3)C1 (configuration not stated) | inactive |
| C=C1C(=O)[C@@]23[C@H](O)C[C@@H]4C(C)(C)CC[C@H](O)[C@]4(C)[C@@H]2C[C@H](O)[C@@H]1[C@H]3O | inactive |
| CCc1c(O)nc(SCC(=O)Nc2ccccc2)n(-c2ccccc2)c1=O | inactive |
| O=C(CSc1nc2[nH]ncc2c(=O)[nH]1)Nc1ccccc1C(F)(F)F | inactive |
| O=C(NCCNC(=O)Oc1cccc2ccccc12)Oc1cccc2ccccc12 | inactive |
| COc1cc2ncnc(N[C@H](C)c3ccccc3)c2cc1OC | inactive |
| Cc1cc(C)n(-c2cc(-n3nc(C)cc3C)ncn2)n1 | inactive |
| COc1ccc(C(=O)OCC(=O)Nc2ncc([N+](=O)[O-])s2)cc1OC | inactive |
| CS(=O)(=O)c1ccc(C(=O)OCC(=O)N2CCOCC2)cc1[N+](=O)[O-] | inactive |
| CCn1c(C)cc(C(=O)COC(=O)c2ccccc2[N+](=O)[O-])c1C | inactive |
| C=C1C(=O)C23C(O)C1CCC2C12COC3(O)C(O)C1C(C)(C)CCC2O (configuration not stated) | inactive |
| CCO[C@@H]1OC(C(=O)NC2CC2)=C[C@H](c2coc3ccccc3c2=O)[C@H]1CCCO | inactive |
